Values joined by “and” are separate entries in the source; they are usually repeats but may differ in a detail not shown here. Equal values may be shown once. Records with an inconclusive call do not appear. Active and inactive are the calls of the source. Unless noted, calls follow the shape of the dose curve; as a rule, active = well fitted curve in the direction sought with a large enough effect in the repeat runs; inconclusive = weak or mixed curves; inactive = no such curve, though single readings can be large; an effect the other way counts as inactive or inconclusive.
Legend:
[1] = molecular target: Progesterone receptor (Homo sapiens) (UniProt P06401); test: qHTS assay to identify small molecule agonists of the progesterone receptor (PR) signaling pathway (AID 1346784; calls by dose curve; also: nearly all actives have a fitted effect of over 30% in size)
Outline: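 PR-UAS-bla HEK 293T cells carrying a UAS-driven beta-lactamase reporter were seeded in medium with 2% charcoal-stripped FBS, preincubated 6 hr at 37C, then exposed to compounds in DMSO for 16 hr; agonism was read by LiveBLAzer B/G FRET fluorescence.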

[2] = molecular target: Progesterone receptor (Homo sapiens) (UniProt P06401); test: qHTS assay to identify small molecule antagonists of the progesterone receptor (PR) signaling pathway (AID 1346795; active = well fitted inhibition curve with a large enough effect in the signal ratio in the repeat runs, not every such curve was filed as active; the % refers to the signal ratio; also: potency is read from the fitted curve at half-maximal effect)
Outline: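 PR-UAS-bla HEK293T cells carrying a UAS-driven beta-lactamase reporter were plated in medium with 2% charcoal-stripped FBS and rested 6 hr at 37C. Compounds were added with 1 nM R5020 (final) for 16 hr, then FRET substrate loaded 2 hr at room temperature.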

[3] = qHTS assay to identify small molecule antagonists of the progesterone receptor (PR) signaling pathway - cell viability counter screen (AID 1346798); also: nearly all actives have a fitted effect of over 50% in size; also: potency is read from the fitted curve at half-maximal effect
Outline: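 PR-UAS-bla HEK293T cells in medium with 2% charcoal-stripped FBS were treated with compounds plus R5020 for 16 hr at 37C. Cell viability was then read by CellTiter-Glo luminescence after 30 min at room temperature in the same wells.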

[4] = qHTS assay to identify small molecule agonists of the progesterone receptor (PR) signaling pathway - cell viability counter screen (AID 1346799; calls by dose curve; also: nearly all actives have a fitted effect of over 45% in size; also: potency is read from the fitted curve at half-maximal effect)
Outline: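 PR-UAS-bla HEK293T cells, 3,000 per well in medium with 2% charcoal-stripped FBS, were preincubated 6 hr at 37C, then exposed to compounds for 16 hr; viability was read as CellTiter-Glo luminescence after 30 min at room temperature.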

[5] = qHTS assay to identify small molecule agonists of the TGF-beta/Smad signaling pathway - cell viability counter screen (AID 1346829); also: nearly all actives have a fitted effect of over 45% in size; also: potency is read from the fitted curve at half-maximal effect
Outline: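 Here the cytotoxicity of library compounds is measured in SBE-bla HEK 293T cells treated for 5 hr, using CellTiter-Glo added to wells already read for the beta-lactamase reporter.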

[6] = qHTS assay to identify small molecule agonists of the TGF-beta/Smad signaling pathway (AID 1346859; active = well fitted activation curve with a large enough effect in the signal ratio in the repeat runs, not every such curve was filed as active; the % refers to the signal ratio; also: series mostly up to about 77 µM)
Outline: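 HEK 293T cells stably carrying a beta-lactamase reporter driven by the Smad binding element were seeded overnight, exposed to DMSO-dissolved compounds for 5 hr at 37 C, 5% CO2, then loaded with FRET substrate for 2 hr at room temperature.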

[7] = molecular target: Thyrotropin-releasing hormone receptor (Homo sapiens) (UniProt P34981); test: qHTS assay to identify small molecule antagonists of the thyrotropin-releasing hormone receptor (TRHR) signaling pathway (AID 1346877; active = well fitted inhibition curve with a large enough effect in the repeat runs, not every such curve was filed as active; also: potency is read from the fitted curve at half-maximal effect; as to activity, negative = inhibition: series mostly up to about 51 µM)
Outline: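 Cells (TRHR-HEK293) are plated and kept 18 h at 37 °C/5% CO2. A calcium-sensitive dye is added for 2 h, compound follows for 5 min at room temperature, and TRH is then given at 1 nM final.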

[8] = molecular target: Thyrotropin-releasing hormone receptor (Homo sapiens) (UniProt P34981); test: qHTS assay to identify small molecule agonists of the thyrotropin-releasing hormone receptor (TRHR) signaling pathway (AID 1346891; calls by dose curve; also: series mostly up to about 58 µM)
Outline: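 TRHR-expressing HEK293 cells were plated 18 h at 37 °C/5% CO2, loaded with calcium dye 2 h at 37 °C, then given compound in DMSO; fluorescence was read kinetically for 3 min at 1 s intervals.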

[9] = Human pregnane X receptor (PXR) small molecule agonists, qHTS cell viability counter screen (AID 1346977); also: nearly all actives have a fitted effect of over 50% in size; also: potency is read from the fitted curve at half-maximal effect
Outline: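 PXR-Luc HepG2 cells in medium with 5% charcoal-stripped FBS were pre-incubated 5hr, then exposed to compounds for 24hr at 37C. Viability was read in the same wells by CellTiter-Fluor fluorescence, reagent added after 23hr with a 1hr incubation.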

[10] = Caspase-3/7 induction in HepG2 cells by small molecules, qHTS assay (AID 1346978); also: nearly all actives have a fitted effect of over 15% in size; also: potency is read from the fitted curve at half-maximal effect
Outline: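 Wild-type HepG2 cells (2,000/well) were settled 5 h at 37 C, 5% CO2, then exposed to compounds in DMSO for 17 h. Caspase-3/7 activity was read by luminescence 30 min after adding Caspase-Glo 3/7 reagent at room temperature.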

[11] = Caspase-3/7 induction in CHO-K1 cells by small molecules, qHTS cell viability counter screen (AID 1346979); also: nearly all actives have a fitted effect of over 35% in size; also: potency is read from the fitted curve at half-maximal effect
Outline: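 Wild-type CHO-K1 cells were seeded at 1,500 per well, rested 5hr at 37 C, then exposed to compounds in DMSO. After 16hr, CellTiter-Fluor reagent was added and fluorescence read 1hr later as the viability measure.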

[12] = Caspase-3/7 induction in CHO-K1 cells by small molecules, qHTS assay (AID 1346980); also: nearly all actives have a fitted effect of over 15% in size; also: potency is read from the fitted curve at half-maximal effect
Outline: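 Wild-type cells were seeded at 1,500 per well and settled 5 hr at 37 C, 5% CO2, then exposed to DMSO-dissolved compounds for 17 hr. Caspase-Glo 3/7 reagent was added, and luminescence was read after 30min at room temperature.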

[13] = Caspase-3/7 induction in HepG2 cells by small molecules, qHTS cell viability counter screen (AID 1346981); also: nearly all actives have a fitted effect of over 30% in size; also: potency is read from the fitted curve at half-maximal effect
Outline: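 Steps: seed 2,000 HepG2 cells per well; incubate 5 hr at 37 C; pin-add compounds in DMSO; incubate 16 hr; add CellTiter-Fluor; after 1 hr at 37 C and 5% CO2, read fluorescence.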

[14] = molecular target: Nuclear receptor subfamily 1 group I member 2 (Homo sapiens) (UniProt O75469); test: Human pregnane X receptor (PXR) small molecule agonists, qHTS assay (AID 1346982); also: nearly all actives have a fitted effect of over 35% in size; also: potency is read from the fitted curve at half-maximal effect
Outline: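 Agonist mode qHTS: PXR-Luc HepG2 cells plated 5 hr before DMSO-dissolved compounds were pinned in, cultured 24 hr at 37 C, 5% CO2; ONE-Glo luminescence readout.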

[15] = molecular target: Cytochrome P450 2D6 (Homo sapiens) (UniProt P10635); test: Cytochrome P450 Family 2 Subfamily D Member 6 (CYP2D6) small molecule antagonists: luciferase reporter qHTS assay (AID 1671196); also: nearly all actives have a fitted effect of over 50% in size; also: potency is read from the fitted curve at half-maximal effect
Outline: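 P450-Glo format: CYP2D6 converts a proluciferin substrate to luciferin in an NADPH-driven reaction lasting 1 h at room temperature. Light output, proportional to CYP2D6 activity, reflects interference by test chemicals.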

[16] = molecular target: Cytochrome P450 2C19 (Homo sapiens) (UniProt P33261); test: Cytochrome P450 Family 2 Subfamily C Member 19 (CYP2C19) small molecule antagonists: luciferase reporter qHTS assay (AID 1671197); also: nearly all actives have a fitted effect of over 65% in size; also: potency is read from the fitted curve at half-maximal effect
Outline: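 Light output is proportional to CYP2C19 activity: proluciferin substrate is converted to luciferin, then detected by a luciferin detection reagent that also stops the 1 h, 37C NADPH-driven reaction. Ketoconazole serves as positive control.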

[17] = qHTS assay to identify small molecule antagonists of the TGF-beta/Smad signaling pathway - cell viability counter screen (AID 1346824); also: nearly all actives have a fitted effect of over 50% in size; also: potency is read from the fitted curve at half-maximal effect
Outline: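 SBE-bla HEK 293T cells were plated overnight at 37 C, then given compounds in DMSO plus TGF-beta1 (added as 0.25 ng/mL solution) for 5 hr. After the bla read, CellTiter-Glo was added to the same wells and luminescence read after 30 min at room temperature.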

[18] = molecular target: Nuclear receptor subfamily 1 group I member 2 (Rattus norvegicus) (UniProt Q9R1A7); test: Rat pregnane X receptor (rPXR) activation by small molecules, qHTS assay (AID 1346983); settings: rPXR luciferase reporter cells, One-Glo luminescence, 24 h; max activation: hits give high values; also: nearly all actives have a fitted effect of over 20% in size
Outline: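 Cell-based rPXR luciferase reporter assay, 2,000 cells per well, rested 5hr at 37 C before compound addition in DMSO, then 24 hr at 37 C. One-Glo reagent was added and luminescence read after 30 min at room temperature.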

[19] = molecular target: Nuclear receptor subfamily 1 group I member 2 (Homo sapiens) (UniProt O75469); test: CYP3A4 induction through human pregnane X receptor (PXR) by small molecules, qHTS assay (AID 1346984); also: nearly all actives have a fitted effect of over 40% in size
Outline: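 Steps: seed DPX-2 cells, 5 hr at 37C; pin-transfer compounds; 24 hr at 37C; add Luciferin-IPA (3uM final), 3 hr at 37C; add One-Glo, 30 min RT; read luminescence.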

[20] = molecular target: Nuclear receptor subfamily 1 group I member 2 (Homo sapiens) (UniProt O75469); test: Human pregnane X receptor (PXR) activation by small molecules, qHTS assay (AID 1346985); also: nearly all actives have a fitted effect of over 40% in size
Outline: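 DPX-2 cells (HepG2 co-transfected with a PXR response element and a CYP3A4-promoter luciferase construct) were seeded at 2,000 per well, rested 5 hr at 37C, then exposed to DMSO-dissolved compounds for 24 hr. Activation was read as luciferase luminescence.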
% is scaled to controls: 0 for no effect and ±100 for the full control effect.

Chain of Progesterone receptor (Homo sapiens) (P06401 whole entry, looked up): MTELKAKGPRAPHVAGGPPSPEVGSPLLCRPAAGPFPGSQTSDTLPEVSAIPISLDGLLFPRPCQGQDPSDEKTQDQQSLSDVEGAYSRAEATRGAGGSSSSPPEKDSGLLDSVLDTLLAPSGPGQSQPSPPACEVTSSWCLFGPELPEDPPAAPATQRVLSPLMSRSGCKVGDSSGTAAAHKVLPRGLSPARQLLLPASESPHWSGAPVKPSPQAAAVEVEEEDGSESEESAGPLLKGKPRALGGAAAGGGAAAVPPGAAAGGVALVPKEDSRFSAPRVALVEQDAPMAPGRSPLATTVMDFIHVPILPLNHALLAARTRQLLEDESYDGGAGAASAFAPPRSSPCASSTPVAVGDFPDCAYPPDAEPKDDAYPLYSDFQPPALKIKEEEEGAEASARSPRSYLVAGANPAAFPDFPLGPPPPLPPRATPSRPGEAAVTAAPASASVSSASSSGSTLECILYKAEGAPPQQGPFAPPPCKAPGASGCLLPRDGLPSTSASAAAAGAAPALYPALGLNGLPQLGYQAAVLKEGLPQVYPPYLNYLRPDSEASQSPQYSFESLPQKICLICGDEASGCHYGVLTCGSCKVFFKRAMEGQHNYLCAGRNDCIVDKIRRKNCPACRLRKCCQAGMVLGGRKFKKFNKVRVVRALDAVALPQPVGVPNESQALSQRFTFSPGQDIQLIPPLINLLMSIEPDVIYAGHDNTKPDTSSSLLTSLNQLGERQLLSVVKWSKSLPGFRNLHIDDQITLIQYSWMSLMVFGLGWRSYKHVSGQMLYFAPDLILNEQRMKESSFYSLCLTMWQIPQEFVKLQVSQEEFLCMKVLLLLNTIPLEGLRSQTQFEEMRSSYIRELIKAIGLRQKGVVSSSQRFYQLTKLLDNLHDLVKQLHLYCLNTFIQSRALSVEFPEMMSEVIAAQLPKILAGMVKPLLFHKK
Chain of Nuclear receptor subfamily 1 group I member 2 (Rattus norvegicus) (Q9R1A7 whole entry, looked up): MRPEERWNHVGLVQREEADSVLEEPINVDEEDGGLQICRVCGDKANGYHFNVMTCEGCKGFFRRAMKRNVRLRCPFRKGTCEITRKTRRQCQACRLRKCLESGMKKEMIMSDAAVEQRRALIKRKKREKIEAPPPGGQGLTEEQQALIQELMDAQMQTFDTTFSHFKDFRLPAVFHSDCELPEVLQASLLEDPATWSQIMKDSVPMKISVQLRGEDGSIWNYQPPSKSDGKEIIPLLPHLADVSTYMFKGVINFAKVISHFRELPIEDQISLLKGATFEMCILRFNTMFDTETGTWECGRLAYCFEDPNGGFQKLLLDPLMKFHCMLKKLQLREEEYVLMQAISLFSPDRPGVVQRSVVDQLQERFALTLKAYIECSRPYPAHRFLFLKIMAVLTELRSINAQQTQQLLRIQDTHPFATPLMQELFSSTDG
Chain of Cytochrome P450 2D6 (Homo sapiens) (P10635 whole entry, looked up): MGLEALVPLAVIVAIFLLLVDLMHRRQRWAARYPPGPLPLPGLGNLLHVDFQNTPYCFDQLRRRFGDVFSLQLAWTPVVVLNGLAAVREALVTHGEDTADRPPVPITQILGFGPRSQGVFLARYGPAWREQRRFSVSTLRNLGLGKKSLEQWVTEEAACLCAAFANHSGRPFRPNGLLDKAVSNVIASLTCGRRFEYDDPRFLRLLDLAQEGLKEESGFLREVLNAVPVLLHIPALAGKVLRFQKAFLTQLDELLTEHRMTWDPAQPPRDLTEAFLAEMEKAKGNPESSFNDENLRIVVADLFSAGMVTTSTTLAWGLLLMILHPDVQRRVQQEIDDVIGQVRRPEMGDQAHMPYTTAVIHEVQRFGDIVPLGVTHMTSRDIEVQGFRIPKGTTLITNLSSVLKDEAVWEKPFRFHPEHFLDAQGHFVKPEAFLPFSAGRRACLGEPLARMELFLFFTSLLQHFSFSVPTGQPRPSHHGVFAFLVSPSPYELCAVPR
Chain of Thyrotropin-releasing hormone receptor (Homo sapiens) (P34981 whole entry, looked up): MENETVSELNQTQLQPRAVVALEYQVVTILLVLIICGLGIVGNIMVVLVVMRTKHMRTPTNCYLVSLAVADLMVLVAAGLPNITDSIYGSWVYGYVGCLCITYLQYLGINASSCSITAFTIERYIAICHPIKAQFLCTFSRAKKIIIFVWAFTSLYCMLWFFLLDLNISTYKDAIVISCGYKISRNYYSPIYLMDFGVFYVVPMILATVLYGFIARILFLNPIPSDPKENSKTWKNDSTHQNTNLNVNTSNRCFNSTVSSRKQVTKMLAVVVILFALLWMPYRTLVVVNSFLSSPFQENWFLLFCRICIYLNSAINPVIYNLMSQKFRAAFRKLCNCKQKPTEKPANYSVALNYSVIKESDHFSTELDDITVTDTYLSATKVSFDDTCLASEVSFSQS
Chain of Cytochrome P450 2C19 (Homo sapiens) (P33261 whole entry, looked up): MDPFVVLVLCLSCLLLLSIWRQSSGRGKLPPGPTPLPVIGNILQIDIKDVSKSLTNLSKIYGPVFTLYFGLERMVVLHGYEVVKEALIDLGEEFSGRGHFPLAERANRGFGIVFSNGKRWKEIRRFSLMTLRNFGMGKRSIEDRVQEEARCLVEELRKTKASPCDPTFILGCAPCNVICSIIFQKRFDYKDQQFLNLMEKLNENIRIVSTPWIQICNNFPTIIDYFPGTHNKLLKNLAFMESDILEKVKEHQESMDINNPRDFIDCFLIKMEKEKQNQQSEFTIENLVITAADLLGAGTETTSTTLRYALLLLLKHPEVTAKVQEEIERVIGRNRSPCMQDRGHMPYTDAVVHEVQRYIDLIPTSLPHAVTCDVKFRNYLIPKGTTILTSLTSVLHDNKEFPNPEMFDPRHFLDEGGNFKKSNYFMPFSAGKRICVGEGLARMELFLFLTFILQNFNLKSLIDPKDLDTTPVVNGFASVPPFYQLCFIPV

CCCCCCCCCCCCCCCS(=O)(=O)Oc1ccccc1
active: Potency [16] 4.36 µM
inactive: Potency [1] | Potency [2] | Potency [3] | Potency [4] | Potency [5] | Potency [6] | Potency [7] | Potency [8] | Potency [9] | Potency [10] | Potency [11] | Potency [12] | Potency [13] | Potency [14] | Potency [15]

C1CCCC1
inactive: Potency [1] | Potency [2] | Potency [3] | Potency [4] | Potency [17] | Potency [5] | Potency [6] | Potency [7] | Potency [9] | Potency [10] | Potency [12] | Potency [13] | Potency [14]
active: Potency [15] 34.8 µM

Clc1ccc2nsnc2c1NC1=NCCN1
active: Potency [15] 12.3 µM
inactive: Potency [1] | Potency [2] | Potency [3] | Potency [4] | Potency [17] | Potency [5] | Potency [6] | Potency [9] | Potency [10] | Potency [11] | Potency [12] | Potency [13] | Potency [14] | max activation [18] -3.32% | Potency [19] | Potency [20] | Potency [16]

CO[Si](CCCNc1ccccc1)(OC)OC
inactive: Potency [1] | Potency [2] | Potency [3] | Potency [4] | Potency [17] | Potency [5] | Potency [6] | Potency [7] | Potency [8] | Potency [9] | Potency [10] | Potency [11] | Potency [12] | Potency [13] | Potency [15] | Potency [16]

CNC(=O)c1ccccc1
inactive: Potency [1] | Potency [2] | Potency [3] | Potency [4] | Potency [17] | Potency [5] | Potency [6] | Potency [7] | Potency [8] | Potency [9] | Potency [10] | Potency [12] | Potency [13] | Potency [14] | Potency [16]

CCCCCCCC(=O)[O-].CCCCCCCC(=O)[O-].[Zn+2]
inactive: Potency [1] | Potency [2] | Potency [3] | Potency [4] | Potency [5] | Potency [6] | Potency [9] | Potency [10] | Potency [11] | Potency [12] | Potency [13] | Potency [14] | Potency [15] | Potency [16]

C[n+]1cc2c3c(ccc2c2ccc4cc5c(cc4c21)OCO5)OCO3
active: Potency [2] 2.59 µM | Potency [3] 3.66 µM | Potency [4] 3.26 µM | Potency [17] 4.65 µM | Potency [5] 6.57 µM | Potency [9] 2.91 µM | Potency [10] 3.66 µM | Potency [11] 1.03 µM | Potency [12] 1.3 µM | Potency [13] 5.17 µM | Potency [15] 6.74 µM | Potency [16] 1.07 µM
inactive: activation [1] -18.8% [at 19 µM] | activity, negative = inhibition [7] 3.07% [at 10.5 µM] | activation [8] 2.25% [at 11.8 µM] | activation [14] -46.6% [at 19 µM]

Oc1ccc2c(c1)-c1ccccc1C2
inactive: Potency [1] | Potency [3] | Potency [4] | Potency [17] | Potency [5] | Potency [6] | Potency [7] | Potency [8] | Potency [9] | Potency [10] | Potency [12] | Potency [13] | Potency [15]
active: Potency [2] 17.2 µM | Potency [14] 68.6 µM | Potency [16] 39.9 µM

Cc1ccc(O)c(C(C)(C)C)c1
active: Potency [10] 61 µM | Potency [16] 35.5 µM and 35.6 µM
inactive: Potency [1] | Potency [2] | Potency [3] | Potency [4] | Potency [17] | Potency [5] | Potency [6] | Potency [9] | Potency [12] | Potency [13] | Potency [14] | Potency [15]

COc1cc(/C=C/C(=O)O[C@H]2CC[C@]34C[C@]35CC[C@]3(C)[C@@H]([C@H](C)CCC=C(C)C)CC[C@@]3(C)[C@@H]5CC[C@H]4C2(C)C)ccc1O
inactive: Potency [1] | Potency [2] | Potency [3] | Potency [4] | Potency [17] | Potency [5] | Potency [6] | Potency [7] | Potency [9] | Potency [11] | Potency [12] | Potency [13] | Potency [14] | max activation [18] -10.7% | Potency [19] | Potency [20] | Potency [15] | Potency [16]
active: Potency [10] 15 µM

Oc1ccc(N=Nc2ccccc2)cc1
inactive: Potency [1] | Potency [3] | Potency [17] | Potency [5] | Potency [6] | Potency [7] | Potency [8] | Potency [10] | Potency [12]
active: Potency [2] 19.6 µM | Potency [13] 55.2 µM | Potency [14] 34.8 µM | Potency [16] 20.3 µM

Cc1ccc(O)c2ncccc12
active: Potency [2] 7.5 µM | Potency [7] 5.23 µM | Potency [9] 5.96 µM | Potency [11] 5.31 µM
inactive: Potency [1] | Potency [3] | Potency [17] | Potency [5] | Potency [6] | Potency [8] | Potency [12] | Potency [13] | max activation [18] -0.8% | Potency [19] | Potency [20] | Potency [15] | Potency [16]

CSc1cnc(C)cn1
inactive: Potency [1] | Potency [2] | Potency [3] | Potency [4] | Potency [17] | Potency [5] | Potency [6] | Potency [7] | Potency [8] | Potency [9] | Potency [10] | Potency [11] | Potency [12] | Potency [13] | Potency [14] | Potency [15] | Potency [16]

CCCCCOc1ccccc1/C(=C\SC)n1ccnc1
active: Potency [2] 3.76 µM | Potency [3] 5.31 µM | Potency [9] 23.7 µM | Potency [14] 2.98 µM | Potency [15] 4.36 µM | Potency [16] 1.1 µM
inactive: Potency [1] | Potency [17] | Potency [5] | Potency [6] | Potency [7] | Potency [8] | Potency [10] | Potency [12] | Potency [13]

Reference: PubChem BioAssay (Tox21)
